Hit rate of the full screen: of about 63,000 compounds, about 1,100 (1.7%) were called active. Shown is part of a subset that was picked to be rich in actives. Measured potencies and affinities stand elsewhere. Unmarked numbers belong to inactive results.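 Rule for the calls: active = compounds whose percent cytotoxicity in the single-dose primary screen, scaled between solvent and toxic-drug controls, exceeds 50; inactive = the rest.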
Experiment: viability loss of HPDE-C7K cells – cell-based, fluorescence, HTS, primary screen (AID 431);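 note: 0% = DMSO solvent wells and 100% = doxorubicin-treated wells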
Conditions: HPDE-C7K KRASV12 cells, Alamar Blue viability, 48 h; at 10 µM; stronger effect = higher value

Compound	cytotoxicity
Clc1ccccc1CN(Cc1ccccc1)c1ncnc2nc[nH]c12	115% (active)
c1ccc2c(c1)nc(Nc1ccc3c(c1)OCO3)c1nnnn12	-10.2%
FC(F)(F)c1cc(-c2ccco2)nc(NCc2ccco2)n1	-0.2%
CCn1c(=O)cc(OCC(=O)N2CCN(C(=O)c3ccco3)CC2)c2ccccc21	-0.6%
Cc1c(-c2nc(N)nc(Nc3ccccc3F)n2)oc2ccccc12	14.6%
Cc1ccc(-c2nnc(N3CCN(S(C)(=O)=O)CC3)c3ccccc23)cc1	-3.8%
Cc1cccc(NC(=O)CSc2nnc(-c3ccccc3)n2N)c1C	-15%
Cc1cc(Br)c(S(=O)(=O)NCCN2CCOCC2)cc1C	8.4%
COc1ccc(-c2cc(C(F)(F)F)nc(SCC(=O)N3CC(C)OC(C)C3)n2)cc1OC (stereo not drawn)	-1.3%
CC(C)CCN1C(=O)c2ccc(C(=O)NCC3CCCO3)cc2C1=O (stereo not drawn)	-6.8%
CCCSc1nnc(NC(=O)Nc2ccc(F)cc2)s1	75.2% (active)
CC(C)Cn1c(N)c(C(=O)NCc2cccs2)c2nc3ccccc3nc21	92.2% (active)
Nc1nc(Cl)nc2c1ncn2[C@@H]1O[C@H](CO)[C@@H](O)[C@H]1O	2.5%
CCOC(=O)C1=C(C)OC(N)=C(C#N)C1c1ccsc1 (stereo not drawn)	9.1%
CCOC(=O)N1CCN(c2c(-c3ccccc3)c3cc(Cl)ccc3[nH]c2=O)CC1	-2.7%
OCCN1CCN(c2ncnc3c2sc2nc(N4CCOCC4)c4c(c23)CCC4)CC1	39.9%
COc1ccc(C(=O)CSc2nnc(-c3ccco3)n2C)cc1	5.8%
O=C(Nc1ccc(Cl)cc1)N1CCN(c2ccc3nnc(-c4ccc(F)cc4)n3n2)CC1	58.7% (active)
Cc1ccc2oc(-c3ccc(NC(=O)c4ccc5c(c4)OCO5)cc3)nc2c1	85.1% (active)
CN(C)S(=O)(=O)c1ccc(S(=O)(=O)Nc2ccc3c(c2)oc2ccccc23)cc1	-0.2%
N#Cc1ccc(-c2ccco2)nc1SCC(=O)c1ccc(Cl)cc1	19.1%
CCCC(=O)N1CCN(S(=O)(=O)c2cc(Cl)ccc2OC)CC1	-3.6%
COc1ccc(-c2csc(N3CCOCC3)n2)cc1OC	2.9%
CC(=O)Nc1ccc(S(=O)(=O)N(C)c2ccc(O)cc2)cc1	-12.1%
Cc1ccc2nc(-c3cccc(NC(=O)c4ccco4)c3)[nH]c2c1	65.5% (active)

Compound	cytotoxicity
COc1ccccc1Cn1c2nc3ccccc3nc2c2c(=O)n(CC(C)C)cnc21	5%
CCC(NC(C)C)C(O)c1ccc(O)c(O)c1 (stereo not drawn)	2.8%
CCC1(C)Cc2c(sc3nc4n(c(=O)c23)CCS4)CO1 (stereo not drawn)	20.1%
CCOC(=O)C(C)Oc1cccc2c(=O)n(CC(=O)NCc3ccco3)ccc12 (stereo not drawn)	61.1% (active)
Cc1ccc(NC(=O)Cn2c(=O)n(Cc3ccco3)c(=N)c3c4c(sc32)COC(C)(C)C4)cc1	23%
COc1ccc(-c2cc(C(F)F)n3ncc(C(=O)N4CCN(C(=O)c5ccco5)CC4)c3n2)cc1	5.6%
O=C(NC1CCCCC1)c1ccc(Cn2cc(Br)cn2)o1	-12.9%
OC[C@H]1O[C@@H](n2cnc3c(Nc4ccccc4)ncnc32)[C@H](O)[C@@H]1O	62.3% (active)
N=c1n(CCN2CCOCC2)c2ccccc2n1CC(O)COc1ccccc1 (stereo not drawn)	-9.7%
Cc1cnc(NC(=O)COc2ccccc2)s1	1.6%
CCOC(=O)N1CCN(S(=O)(=O)c2cc(Cl)ccc2Cl)CC1	-7.3%
CC1(C)CC(=O)C(C=Nc2cccnc2)=C(O)C1	7.1%
c1ccc(-c2nc(N3CCCCCC3)nc(-n3ccnc3)n2)cc1	-10.1%
Cc1ccc(/C(C#N)=C\c2cn(C)c3ccccc23)cc1	35.2%
Cc1ccc(C(=O)CC(C(=O)O)n2ccc(C)n2)cc1 (stereo not drawn)	4.5%
CC1=C(C(=O)OC(C)C)C(c2ccccn2)n2ncnc2N1 (stereo not drawn)	5.9%
Nc1nnnn1/N=C/c1cccc(Oc2ccccc2)c1	-6.8%
COc1cccc(C2=CC(c3cccc(OC)c3OC)n3nnnc3N2)c1 (stereo not drawn)	58.1% (active)
N#CC1=C(N)SC(N)=C(C#N)C1CCC1CCCCC1	35.2%
CCc1ccc(-c2nc(CN3CCCC(C(=O)NCCc4ccc(OC)c(OC)c4)C3)c(C)o2)cc1 (stereo not drawn)	5.5%
C[C@]12CC[C@@H]3c4ccc(O[C@@H]5O[C@H](C(=O)O)[C@@H](O)[C@H](O)[C@H]5O)cc4CC[C@H]3[C@@H]1C[C@@H](O)[C@@H]2O	-13.5%
CCC(c1nnnn1Cc1ccccc1)N1CCN(C(=O)c2ccco2)CC1 (stereo not drawn)	-1.7%
O=C(Nc1ccccc1C(=O)N1CCCC1)c1cccc(S(=O)(=O)N2CCCCCC2)c1	-4.2%
O=c1c2ccccc2[nH]c(=S)n1CCN1CCN(Cc2ccccc2)CC1	0.6%
CCCCn1c(SCC(=O)NCc2ccco2)nnc1-c1ccoc1C	-26.4%

Compound	cytotoxicity
Cc1nc(NC(=O)c2ccccc2)sc1-c1csc(NCc2ccco2)n1	73.6% (active)
COc1cccc(NC(=O)c2ccccc2-c2nc(-c3ccccc3)no2)c1	25.4%
O=C(c1ccc(F)cc1)c1ccc(N2CCCC2)cc1	-11%
Cc1ccccc1Cn1c(=O)n(CCCC(=O)NCc2ccco2)c(=O)c2ccccc21	-20.6%
CC(=O)c1c(N2CCCCC2)nc(=O)n(-c2ccccc2)c1C	-16.3%
Cc1[nH]nc2c1C(C(C)C)C(C#N)=C(N)O2 (stereo not drawn)	7.9%
CC(=O)c1cc(F)c(N2CCCC2)cc1C	-6.1%
CCOC(=O)C(C)Oc1cccc2c(=O)n(CC(=O)NCc3ccc4c(c3)OCO4)ccc12 (stereo not drawn)	38.8%
CC(=O)c1sc(NC(=O)c2ccco2)nc1-c1ccccc1	6.3%
COc1cc(S(=O)(=O)N2CCN(c3ccccc3F)CC2)ccc1Cl	24%
COc1ccc(N/C=C(\C#N)c2nc3ccccc3n2C)c(OC)c1	44.3%
CC1CC(C)CN(C(=O)Cn2c(=O)n(CCCCC(=O)NC3CCCC3)c(=O)c3ccccc32)C1 (stereo not drawn)	-3.9%
CC(=O)Nc1ccc(-c2cn3ccsc3n2)cc1	6.9%
C=CCOC(=O)CCC(=O)Nc1cc(OC)nc(OC)n1	51.4% (active)
CCCc1nc(SCC(=O)N2CCN(c3ccccc3)CC2)c2c(=O)n(C)c(=O)n(C)c2n1	0.7%
Cc1onc(-c2ccccc2)c1C(N)=O	50.5% (active)
Clc1ccc(OCc2nc(-c3ccccn3)n[nH]2)cc1	47.8%
O=C(Nc1nc2c(s1)CCc1ccccc1-2)c1cccs1	-14.1%
C=CCN1C(c2ccccc2)=CS/C1=C(\C#N)c1nnc2n1CCCCC2	-0.6%
N=c1c2c(-c3ccccc3)c(-c3ccccc3)oc2ncn1CCCN1CCOCC1	55.5% (active)
O=C1CC(c2ccco2)CC2=C1C1c3ccccc3C(=O)N1c1ccccc1N2 (stereo not drawn)	51.6% (active)
Cc1nn2c(N3CCOCC3)c3c(nc2c1-c1ccccc1)CCCC3	8.5%
CCN(CC)CCOc1ncnc2c1oc1ccccc12	-9.3%
OC(Cn1ccnc1)c1ccc(Cl)cc1Cl (stereo not drawn)	0.4%
Cc1occc1-c1nc(-c2ccncc2)no1	-13.6%

Compound	cytotoxicity
COc1ccc(CNC(=O)C2CC(c3ccc(F)cc3)=NO2)cc1 (stereo not drawn)	1.6%
COc1ccc(C2c3c(-c4cc(Cl)c(C)cc4O)n[nH]c3C(=O)N2Cc2cccnc2)cc1OC (stereo not drawn)	14.2%
O=C(NC1CC2CCCC(C1)N2C1CC1)NC12CC3CC(CC(C3)C1)C2 (stereo not drawn)	5.1%
CCOc1ccc(Cc2nn[nH]n2)cc1	-19.6%
Cc1ccc(-c2cc(-c3ccccc3Cl)c(C#N)c(N)n2)o1	20.7%
O=C(Oc1c(Cl)cc(Cl)c2cccnc12)N1CCCCC1	10.8%
Cc1ccc(S(=O)(=O)c2c(N)n(/N=C/c3ccco3)c3nc4ccccc4nc23)cc1C	8.5%
CCCCCc1c(C)nc(Nc2nc(C)c3cc(OC)ccc3n2)[nH]c1=O	9.7%
CCOc1ccc(-n2cnnn2)cc1S(=O)(=O)NCc1ccccc1	4.1%
CCC(=O)NC1(C(F)(F)F)C(=O)Nc2c1c(=O)n(C)c(=O)n2C (stereo not drawn)	-2.3%
Cc1c(S(=O)(=O)N2CCN(c3cccc(C(F)(F)F)c3)CC2)c(=O)n(C)c(=O)n1C	5.8%
N/C(=N\c1nc2c(c(=O)[nH]1)CCCC2)Nc1ccccc1	12.1%
CCCN(CCC)C(=O)C1CCN(c2cc(C)nc3c(-c4ccc(OC)c(OC)c4)c(C)nn23)CC1	7.2%
O=C(CC(NS(=O)(=O)c1ccc(Cl)cc1)c1ccco1)NCc1cccnc1 (stereo not drawn)	-10.2%
CCn1c2ccccc2c2cc(C3C(C#N)=C(N)OC4=C3C(=O)CC(C)(C)C4)ccc21 (stereo not drawn)	-10.7%
CCCOc1c(OC)cccc1C1CC(=O)Nc2cc3c(cc21)OCCO3 (stereo not drawn)	68.7% (active)
O=S(=O)(c1ccc(F)cc1)N1CCN(c2ncnc3c2cnn3-c2ccccc2)CC1	-6.5%
Cc1cc(O)c(-c2cc(C(=O)Nc3ccc(S(=O)(=O)N4CCOCC4)cc3)[nH]n2)cc1C	6.5%
COC(=O)Nc1nc2ccc(C(=O)c3ccccc3)cc2[nH]1	67.2% (active)
Cc1ccc(S(=O)(=O)Nc2ccc3nc(N)sc3c2)cc1	4.4%
Brc1ccc2ncnc(Nc3ccc(N4CCOCC4)cc3)c2c1	-4.9%
CCCn1c(=O)c(C(=O)Nc2nnc(CC)s2)c(O)c2ccccc21	14.3%
Cc1ccc(-c2nnn(CC(=O)N(Cc3cccs3)C(C(=O)NC(C)(C)C)c3ccc(C)o3)n2)o1 (stereo not drawn)	21.3%
